In the supplement of paper PMC11732987, “Enantioselective OTUD7B fragment discovery through chemoproteomics screening and high-throughput optimisation” (Communications Chemistry, 2025):

Legend:
Assay in all cases: log2 ratio of Biotin-Ahx-Ub-VS probe labelling (fragment/DMSO); higher = less target engagement (more negative = stronger competition), active = hit call of the paper (q ≤ 0.05, log2 ratio ≤ -1)
Conditions in all cases: compound concentration: 200 uM; treatment time: 3 h
USP19 = biological target: T1, USP19 (UniProt O94966)
T1 sequence (whole entry): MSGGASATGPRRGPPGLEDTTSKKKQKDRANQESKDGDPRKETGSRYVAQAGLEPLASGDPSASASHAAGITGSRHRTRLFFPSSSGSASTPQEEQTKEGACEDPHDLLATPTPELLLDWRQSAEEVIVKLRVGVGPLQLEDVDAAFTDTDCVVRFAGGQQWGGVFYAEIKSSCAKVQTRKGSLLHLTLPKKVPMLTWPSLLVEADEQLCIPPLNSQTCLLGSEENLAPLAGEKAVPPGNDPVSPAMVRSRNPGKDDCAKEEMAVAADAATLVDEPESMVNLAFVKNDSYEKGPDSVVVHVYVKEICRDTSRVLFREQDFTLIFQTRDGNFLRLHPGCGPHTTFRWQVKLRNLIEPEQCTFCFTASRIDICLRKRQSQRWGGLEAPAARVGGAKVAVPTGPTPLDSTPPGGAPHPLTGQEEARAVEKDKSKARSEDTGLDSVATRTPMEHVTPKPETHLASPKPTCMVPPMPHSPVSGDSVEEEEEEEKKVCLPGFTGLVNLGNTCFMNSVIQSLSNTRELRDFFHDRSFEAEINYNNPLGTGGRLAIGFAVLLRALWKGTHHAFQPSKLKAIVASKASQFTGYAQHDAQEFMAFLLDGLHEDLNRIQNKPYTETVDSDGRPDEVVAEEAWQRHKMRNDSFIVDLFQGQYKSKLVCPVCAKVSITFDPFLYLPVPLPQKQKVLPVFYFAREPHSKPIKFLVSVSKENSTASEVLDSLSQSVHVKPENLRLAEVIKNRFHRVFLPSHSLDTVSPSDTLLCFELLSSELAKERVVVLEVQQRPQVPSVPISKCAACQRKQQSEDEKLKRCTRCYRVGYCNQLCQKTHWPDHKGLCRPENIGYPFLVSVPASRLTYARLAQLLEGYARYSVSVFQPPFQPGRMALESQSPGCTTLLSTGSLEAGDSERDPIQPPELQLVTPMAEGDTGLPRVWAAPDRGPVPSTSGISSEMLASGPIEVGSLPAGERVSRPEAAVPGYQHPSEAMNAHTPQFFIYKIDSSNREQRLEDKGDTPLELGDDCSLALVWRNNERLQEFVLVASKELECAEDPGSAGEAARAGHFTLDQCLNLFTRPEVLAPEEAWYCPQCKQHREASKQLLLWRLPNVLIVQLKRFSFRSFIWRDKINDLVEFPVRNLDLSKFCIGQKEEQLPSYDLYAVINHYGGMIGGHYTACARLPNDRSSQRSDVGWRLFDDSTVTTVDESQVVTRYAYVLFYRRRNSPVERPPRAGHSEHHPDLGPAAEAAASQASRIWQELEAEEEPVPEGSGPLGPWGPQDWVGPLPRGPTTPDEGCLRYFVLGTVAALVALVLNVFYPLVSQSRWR
In short: (§1)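 Average log2 ratios of fragment over vehicle were obtained by unpaired t-test from global-median-normalised Spectronaut label-free quantities. Proteins with ≥2 unique peptides were included. HEK293T lysate (495 µg per sample) was treated in triplicate with fragment at 200 µM or vehicle for 3 h, then with Biotin-Ahx-Ub-VS at 0.5 µM final for 1 h, and labelled DUBs were NeutrAvidin-enriched and run by diaPASEF LC-MS/MS.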

USP24 = USP24 (UniProt Q9UPU5)
Sequence of USP24 (Q9UPU5 whole entry): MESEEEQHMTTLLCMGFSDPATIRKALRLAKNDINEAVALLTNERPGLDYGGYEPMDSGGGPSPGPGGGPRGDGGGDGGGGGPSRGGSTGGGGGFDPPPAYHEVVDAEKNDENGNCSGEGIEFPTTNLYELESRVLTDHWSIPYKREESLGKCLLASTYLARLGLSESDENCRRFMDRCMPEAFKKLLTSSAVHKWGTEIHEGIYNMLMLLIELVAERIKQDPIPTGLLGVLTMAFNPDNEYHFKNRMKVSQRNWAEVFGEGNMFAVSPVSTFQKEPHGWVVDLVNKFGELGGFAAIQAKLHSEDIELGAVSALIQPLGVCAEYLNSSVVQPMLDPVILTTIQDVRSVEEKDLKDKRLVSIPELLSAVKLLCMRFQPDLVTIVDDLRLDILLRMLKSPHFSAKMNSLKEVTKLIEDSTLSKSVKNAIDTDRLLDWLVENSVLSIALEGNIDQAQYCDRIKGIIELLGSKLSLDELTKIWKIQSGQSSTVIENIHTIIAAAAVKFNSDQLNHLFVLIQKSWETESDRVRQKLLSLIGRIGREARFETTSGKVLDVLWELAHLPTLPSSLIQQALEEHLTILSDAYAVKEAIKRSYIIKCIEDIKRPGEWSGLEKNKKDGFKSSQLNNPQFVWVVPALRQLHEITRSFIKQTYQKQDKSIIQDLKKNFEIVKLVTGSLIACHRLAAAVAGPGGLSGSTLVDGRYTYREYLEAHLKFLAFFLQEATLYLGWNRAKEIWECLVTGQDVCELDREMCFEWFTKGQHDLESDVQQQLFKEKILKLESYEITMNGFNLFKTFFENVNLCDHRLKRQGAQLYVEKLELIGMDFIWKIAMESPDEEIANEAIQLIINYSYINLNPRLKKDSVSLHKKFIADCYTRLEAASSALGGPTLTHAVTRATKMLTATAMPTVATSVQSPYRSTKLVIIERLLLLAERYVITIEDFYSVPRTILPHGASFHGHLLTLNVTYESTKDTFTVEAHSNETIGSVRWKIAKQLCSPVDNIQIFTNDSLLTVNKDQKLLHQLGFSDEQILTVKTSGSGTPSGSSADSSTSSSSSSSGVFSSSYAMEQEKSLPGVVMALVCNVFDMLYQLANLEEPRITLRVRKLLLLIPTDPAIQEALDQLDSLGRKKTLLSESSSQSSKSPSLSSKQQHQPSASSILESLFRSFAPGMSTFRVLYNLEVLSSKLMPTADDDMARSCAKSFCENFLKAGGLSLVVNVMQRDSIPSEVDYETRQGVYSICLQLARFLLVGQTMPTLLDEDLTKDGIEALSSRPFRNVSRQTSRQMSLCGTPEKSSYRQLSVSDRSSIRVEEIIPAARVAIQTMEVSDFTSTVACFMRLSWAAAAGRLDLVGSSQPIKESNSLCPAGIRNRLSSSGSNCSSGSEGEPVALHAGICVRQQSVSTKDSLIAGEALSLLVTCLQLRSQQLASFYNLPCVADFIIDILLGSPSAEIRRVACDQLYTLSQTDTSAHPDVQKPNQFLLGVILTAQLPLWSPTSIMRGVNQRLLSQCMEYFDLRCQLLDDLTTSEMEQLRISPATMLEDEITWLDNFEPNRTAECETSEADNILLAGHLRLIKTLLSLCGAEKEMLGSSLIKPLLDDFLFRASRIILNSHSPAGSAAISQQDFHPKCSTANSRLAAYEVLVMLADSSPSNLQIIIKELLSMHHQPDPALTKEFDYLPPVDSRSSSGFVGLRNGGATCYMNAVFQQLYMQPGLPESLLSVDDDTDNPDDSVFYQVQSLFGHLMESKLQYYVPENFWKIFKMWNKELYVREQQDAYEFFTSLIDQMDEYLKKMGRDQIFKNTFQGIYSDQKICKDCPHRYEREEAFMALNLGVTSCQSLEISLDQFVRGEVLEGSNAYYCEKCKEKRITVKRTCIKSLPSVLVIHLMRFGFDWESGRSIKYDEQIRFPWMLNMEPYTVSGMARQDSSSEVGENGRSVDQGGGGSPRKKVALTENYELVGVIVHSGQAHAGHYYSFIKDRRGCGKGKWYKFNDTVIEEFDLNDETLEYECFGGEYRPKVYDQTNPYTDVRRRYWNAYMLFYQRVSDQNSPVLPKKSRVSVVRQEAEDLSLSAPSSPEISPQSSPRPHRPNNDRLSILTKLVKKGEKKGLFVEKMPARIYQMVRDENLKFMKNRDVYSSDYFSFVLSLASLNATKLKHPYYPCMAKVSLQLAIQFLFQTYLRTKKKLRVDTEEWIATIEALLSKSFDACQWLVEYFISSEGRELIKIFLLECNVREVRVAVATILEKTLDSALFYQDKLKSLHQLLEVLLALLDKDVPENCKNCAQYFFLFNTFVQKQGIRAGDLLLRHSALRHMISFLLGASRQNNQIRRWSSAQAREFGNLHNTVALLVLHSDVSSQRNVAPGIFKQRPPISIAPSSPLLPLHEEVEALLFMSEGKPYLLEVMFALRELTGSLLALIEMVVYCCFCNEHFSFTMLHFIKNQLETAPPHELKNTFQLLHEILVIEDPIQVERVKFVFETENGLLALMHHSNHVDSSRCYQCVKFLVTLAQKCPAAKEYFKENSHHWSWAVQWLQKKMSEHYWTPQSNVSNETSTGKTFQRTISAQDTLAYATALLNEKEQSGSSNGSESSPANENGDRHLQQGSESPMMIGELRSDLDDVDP
In short: as §1

USP25 = biological target: T2, USP25 (UniProt Q9UHP3)
T2 sequence (whole entry): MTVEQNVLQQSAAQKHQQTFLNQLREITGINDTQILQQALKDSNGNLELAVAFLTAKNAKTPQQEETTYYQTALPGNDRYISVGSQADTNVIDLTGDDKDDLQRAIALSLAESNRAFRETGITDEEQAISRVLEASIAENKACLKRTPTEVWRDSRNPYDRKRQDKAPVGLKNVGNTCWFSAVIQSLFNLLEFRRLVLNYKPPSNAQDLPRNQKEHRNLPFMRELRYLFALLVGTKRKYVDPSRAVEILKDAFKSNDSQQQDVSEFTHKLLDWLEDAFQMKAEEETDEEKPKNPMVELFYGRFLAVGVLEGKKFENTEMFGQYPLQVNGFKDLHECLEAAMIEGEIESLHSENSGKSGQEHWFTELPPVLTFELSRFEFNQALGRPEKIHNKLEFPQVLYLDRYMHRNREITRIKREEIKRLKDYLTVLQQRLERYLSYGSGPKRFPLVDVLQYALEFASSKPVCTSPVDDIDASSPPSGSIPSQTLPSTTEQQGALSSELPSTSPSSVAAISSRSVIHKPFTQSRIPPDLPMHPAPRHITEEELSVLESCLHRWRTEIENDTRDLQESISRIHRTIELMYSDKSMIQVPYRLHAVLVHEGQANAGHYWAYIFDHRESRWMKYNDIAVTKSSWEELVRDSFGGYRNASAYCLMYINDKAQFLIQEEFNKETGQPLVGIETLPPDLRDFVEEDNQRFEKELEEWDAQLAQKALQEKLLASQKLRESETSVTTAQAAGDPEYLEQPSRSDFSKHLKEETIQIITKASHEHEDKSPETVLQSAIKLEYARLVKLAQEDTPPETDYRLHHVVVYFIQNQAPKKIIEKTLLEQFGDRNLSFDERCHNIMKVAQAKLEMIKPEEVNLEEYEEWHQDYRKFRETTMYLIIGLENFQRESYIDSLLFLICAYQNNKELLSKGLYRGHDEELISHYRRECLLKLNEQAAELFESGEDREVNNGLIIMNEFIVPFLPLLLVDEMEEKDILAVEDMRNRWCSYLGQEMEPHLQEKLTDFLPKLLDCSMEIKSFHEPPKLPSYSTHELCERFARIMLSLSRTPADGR
In short: as §1

USP28 = biological target: T3, USP28 (UniProt Q96RU2)
T3 sequence (whole entry): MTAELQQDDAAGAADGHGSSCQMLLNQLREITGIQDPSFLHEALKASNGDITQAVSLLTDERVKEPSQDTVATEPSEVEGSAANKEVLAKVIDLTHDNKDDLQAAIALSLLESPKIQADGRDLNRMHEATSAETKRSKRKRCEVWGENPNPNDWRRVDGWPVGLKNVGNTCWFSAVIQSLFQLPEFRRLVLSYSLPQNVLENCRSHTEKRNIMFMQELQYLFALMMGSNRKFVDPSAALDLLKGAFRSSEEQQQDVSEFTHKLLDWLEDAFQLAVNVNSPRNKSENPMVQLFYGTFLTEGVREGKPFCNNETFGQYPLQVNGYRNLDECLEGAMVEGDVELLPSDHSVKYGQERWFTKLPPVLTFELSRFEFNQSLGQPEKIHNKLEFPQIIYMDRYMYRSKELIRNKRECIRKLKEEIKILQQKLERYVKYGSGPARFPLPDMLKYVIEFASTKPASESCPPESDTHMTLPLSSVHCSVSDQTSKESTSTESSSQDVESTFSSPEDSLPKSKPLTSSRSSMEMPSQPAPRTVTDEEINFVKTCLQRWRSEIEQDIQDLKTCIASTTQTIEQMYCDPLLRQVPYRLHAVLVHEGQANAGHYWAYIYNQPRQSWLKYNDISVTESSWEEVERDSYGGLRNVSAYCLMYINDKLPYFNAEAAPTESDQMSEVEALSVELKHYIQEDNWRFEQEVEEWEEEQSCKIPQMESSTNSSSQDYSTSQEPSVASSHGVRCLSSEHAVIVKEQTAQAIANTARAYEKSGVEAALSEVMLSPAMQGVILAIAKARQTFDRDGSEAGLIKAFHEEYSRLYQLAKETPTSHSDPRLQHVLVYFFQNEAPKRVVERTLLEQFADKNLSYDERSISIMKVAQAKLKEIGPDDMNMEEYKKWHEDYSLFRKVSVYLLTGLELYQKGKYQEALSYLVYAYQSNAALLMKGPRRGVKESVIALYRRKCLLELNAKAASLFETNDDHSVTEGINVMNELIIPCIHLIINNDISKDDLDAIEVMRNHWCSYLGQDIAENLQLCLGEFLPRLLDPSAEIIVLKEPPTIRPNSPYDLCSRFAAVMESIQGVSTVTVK
In short: as §1

Measured: log2 ratio of Biotin-Ahx-Ub-VS probe labelling

CC(c1ccccc1)N(C)C(=O)CCl (centres undefined)
inactive: USP19 -0.444 | USP24 -0.45 | USP25 -0.472 | USP28 -0.526
